# Bioassay records (PubChem BioAssay)
# CSC inhib – cancer stem cell inhibition; cancer stem cell-like cells viability, luminescence; inhibition, % at 7.5 µM; 300,000 tested, 1.1% active; in the data active = inhibition above about 75%; inconclusive = no clear call, values can overlap the other calls; tested in HMLE shEcad cells
# Calb FLC – C. albicans growth modulation with fluconazole. C. albicans CaCi-2 (fluconazole-resistant clinical isolate) + fluconazole, Alamar Blue growth, 48 h. growth inhibition, % (test concentration not listed). 300,000 tested, 0.57% active. AID 1979;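 active = growth inhibition above about 58% in most replicates, limit read from the data, passing the limit was not always enough; inconclusive = exactly half the replicates above a set limit; inactive = most replicates below a set limit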;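 also: all wells also contain fluconazole at 8 µg/ml as a sub-toxic cotreatment; 0% = median of DMSO wells and 100% = median of geldanamycin control wells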
# PP1 inh – counter-screen for PP5 inhibitors: inhibitors of human PP1-alpha; P62136; purified PP1alpha, OMFP fluorescence; inhibition, % at 6.7 µM; 320,000 tested, 0.9% active; AID 2235;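 active = inhibition above the mean inhibition of all tested compounds plus 3 SD, computed separately for each screening campaign, cut at about 15% in these data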
# PP5 primary – blocks human protein phosphatase 5 activity | P53041 | purified PP5c, OMFP substrate fluorescence | inhibition, % at 6.7 µM | 320,000 tested, 0.18% active;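 active = inhibition above the campaign's mean inhibition across all tested compounds plus 3 SD, cut at about 9.5% in these data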;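 also: 0% = DMSO only and 100% = 100 µM cantharidin control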
# Target sequence (P53041 whole entry, looked up): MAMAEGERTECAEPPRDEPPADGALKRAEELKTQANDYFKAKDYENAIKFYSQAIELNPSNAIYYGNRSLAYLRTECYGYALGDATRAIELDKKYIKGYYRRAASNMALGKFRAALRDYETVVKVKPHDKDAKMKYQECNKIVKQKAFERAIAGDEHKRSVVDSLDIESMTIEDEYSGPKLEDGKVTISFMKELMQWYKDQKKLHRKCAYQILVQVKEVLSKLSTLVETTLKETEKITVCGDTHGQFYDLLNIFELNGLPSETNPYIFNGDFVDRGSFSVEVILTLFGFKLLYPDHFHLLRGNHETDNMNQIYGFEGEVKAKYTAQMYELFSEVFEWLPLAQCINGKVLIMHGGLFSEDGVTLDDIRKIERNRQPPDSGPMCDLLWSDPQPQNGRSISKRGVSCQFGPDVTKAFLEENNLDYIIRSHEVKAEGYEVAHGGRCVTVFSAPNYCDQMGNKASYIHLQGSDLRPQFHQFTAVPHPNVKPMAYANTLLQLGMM
# ALR H2O2 inh – human ALR oxidase inhibition via reduced H2O2; P55789; purified ALR, DTT oxidation, H2O2 HRP-luminol luminescence; inhibition, % (concentration not given with the values); 290,000 tested, 3.8% active; AID 485317;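 active = mean replicate inhibition above about 79%, with every replicate also reaching it, limit read from the data; inconclusive = only one of the two criteria met; inactive = mean below limit and not every replicate reaching it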
# Active calls of the source: *; ? = inconclusive; . = not tested or not shown. Rows were chosen to be rich in hits. Some 5.4% of all compounds tested hit in one or more screens of this group.
SMILES,CSC inhib,Calb FLC,PP1 inh,PP5 primary,ALR H2O2 inh
CC(/C=N/n1c(C2CCCCC2)n[nH]c1=S)=C\c1ccccc1,97.7*,5.5,4.1,1.8,2.8
Oc1ccc(-c2cn3cc(C(F)(F)F)ccc3n2)cc1,7.7,-22.6,-0.4,4.2,90.2*
O=C(CN1C(=O)NC2(CCCC2)C1=O)Nc1ccccc1N1CCCC1,-3.0,4.9,-0.8,-1.9,99.1*
COc1ccc(C)cc1NC(=O)CN(Cc1nnc(-c2ccc(Cl)cc2)o1)C1CCCC1,5.5,14.4,16.2*,2.7,-5.6
CCOC(=O)C(=Cc1ccc(Br)cc1)C(=O)OCC,39.5,20.4,.,.,53.2
CC1(C)Cc2nc(-c3ccccc3)nc(NNC(=O)c3ccco3)c2CO1,-3.8,5.4,-3.4,-0.3,97.4*
O=C(OCc1nnc(-c2ccccc2)o1)c1ccc(-n2cnnn2)cc1,6.3,0.6,5.6,-2.1,14.0
N/C(=N\OC(=O)N1CCOCC1)c1ccc(Br)cc1,19.5,-11.9,-0.1,1.0,1.5
Cc1cccc(C(=O)N2CCCC(Nc3ccc(C)c(C)c3)C2)n1 (stereo not given),-15.2,0.5,1.0,-0.7,98.7*
Cn1cnnc1SCC(=O)c1ccc2c(c1)NC(=O)CO2,-15.1,.,-1.9,-1.3,28.4
CC(C)C1=CC(=NS(=O)(=O)c2cccc([N+](=O)[O-])c2)C=C(C(C)C)C1=O,-11.8,-3.1,2.1,2.0,-14.1
CCCn1c(SCC(=O)Nc2cc(S(=O)(=O)N3CCOCC3)ccc2OC)n[nH]c1=O,-5.9,-16.8,-3.1,2.0,-9.0
COc1ccc(C(=O)NCC(=O)OCC(=O)c2ccc3c(c2)NC(=O)CO3)cc1OC,0.3,-32.1,1.4,0.8,-6.1
Cc1ccc(NC(=O)CN2C(=O)N/C(=C/c3cccn3-c3ccc(C(=O)O)cc3)C2=O)cc1,-12.8,.,1.4,2.7,97.0*
CCC(C)/C(C)=N/NC(=O)c1ccc(CSc2nc3ccccc3s2)cc1 (stereo not given),0.0,1.0,11.3,6.1,42.4
CCOC(=O)C1(C)/C(=N/Nc2ccc(Cl)cc2)C(=O)C(=O)N1c1ccccc1 (stereo not given),40.9,-3.6,-0.2,0.3,98.5*
O=C(CN1C(=O)CSC1=O)N1CCCCC1,-6.1,-2.9,-8.5,2.5,6.1
CCNC(=O)c1ccc(CSc2nc3ccccc3s2)cc1,5.9,0.5,0.7,1.9,98.5*
CN(Cc1ccc(F)cc1)C(=O)c1ccc(NS(=O)(=O)c2ccccc2)cc1,0.0,-2.7,-2.0,-1.2,2.8
Cc1ccc(NC2CCCN(C(=O)CN3C(=O)CSC3=O)C2)cc1C (stereo not given),-0.6,3.5,-8.7,2.9,98.9*
CCc1cc2c(Nc3ccc(O)cc3)nc(C)nc2s1,8.7,20.9,2.5,7.4,99.6*
CC(C)(C)c1ccc(C(=O)NCC(=O)OCC(=O)N2CCN(S(=O)(=O)c3ccc(Cl)cc3)CC2)cc1,-14.4,-5.4,2.8,1.6,-5.7
Oc1oc(-c2ccco2)nc1C=Nc1cccc(Cl)c1,-9.5,9.1,4.7,4.2,96.0*
CC(=O)c1c(C)[nH]c(C(=O)NCc2ccccc2)c1C,-22.1,0.3,2.0,1.2,3.5
COc1ccc(CN2C(=O)C3C4C=CC(C4)C3C2=O)cc1 (stereo not given),7.9,-16.4,-8.8,2.4,99.9*
SMILES,CSC inhib,Calb FLC,PP1 inh,PP5 primary,ALR H2O2 inh
O=C1CC(c2ccccc2)Sc2ccccc2N1 (stereo not given),-11.4,22.2,1.9,1.6,93.7*
COc1ccc(C(=O)CCC(=O)N2CCN(c3ccccc3)CC2)cc1,.,0.1,-5.2,3.1,.
CC(C)c1ccc(NC2CCCN(C(=O)CN3C(=O)CSC3=O)C2)cc1 (stereo not given),-9.9,1.3,-2.5,1.9,97.7*
O=C1NN(c2ccc(F)c(Cl)c2)C(=O)/C1=C\c1cccc(OC(=O)c2cccs2)c1,-6.7,-16.2,15.3*,2.2,-8.8
O=C(O)c1ccc(-n2c(-c3ccc(Br)cc3)n[nH]c2=S)cc1,25.7,-10.2,-7.0,-0.6,92.5*
CNC(=S)N/N=C/c1cc(Br)cc(Br)c1O,38.8,?,1.6,1.1,.
O=C1C(Cl)=C(NCCN2CCCCC2)C(=O)c2ccccc21,107.5*,-1.5,-4.3,3.4,-71.3
Nc1ncc(-c2ccccc2)c(-c2ccc(O)cc2O)n1,2.3,-3.4,9.1,2.9,98.3*
O=C(NCc1ccccc1)c1cccc(COc2ccc3c(c2)CCC3)c1,-8.1,-10.8,5.7,1.5,.
CCn1cc(C(=O)O)c(=O)c2cc(F)c(N3CCN(C(=S)NC(=O)c4ccccc4F)CC3)cc21,-3.7,1.7,3.5,-2.3,.
O=C1c2ccccc2C2=Nc3ccccc3SC(c3ccc(Cl)cc3)C12 (stereo not given),126.9*,6.5,6.1,6.0,-2.0
C=CCN1C=CC(=C/C=C(/C#N)C(=O)OCC)C=C1,5.9,4.4,1.1,3.5,83.9*
COc1cc(NS(=O)(=O)c2ccc(NC(C)=O)cc2)nc(OC)n1,-18.7,-1.1,-2.5,-0.2,-7.8
CN1C2CCC1CC(NC(=O)CSCc1ccc(Cl)cc1Cl)C2 (stereo not given),-2.5,0.9,-1.2,-1.6,98.5*
Cc1cc(=O)[nH]c(SCC(=O)N2CCCc3ccccc32)n1,-5.7,10.4,-6.1,-1.4,-32.3
CC1(C)Cc2c(c(N3CCOCC3)nc3sc4c(NN)ncnc4c23)CS1,87.2*,-7.7,2.9,-0.9,-14.1
COc1ccc(C(=O)NNc2ccccc2)cc1,130.7*,-12.9,-1.4,0.4,73.2
Cc1cccc(-n2c(C)c(-c3ccccc3)[nH]c2=S)c1,-11.9,-15.7,3.7,-0.3,82.0*
O=C(NCc1ccncc1)C(=O)NCc1ccncc1,-3.0,10.7,2.6,-1.6,-1.6
C/C=C\C=C\C(=O)N1CC2(CC(c3cccc(NC(=O)COc4ccc(Cl)cc4)c3)=NO2)C[C@H]1C(N)=O (stereo not given in full),-3.4,-2.7,-1.3,2.8,-1.2
O=C(CSc1nc2ccccc2s1)Nc1ncccn1,-23.3,0.4,4.9,-0.2,98.1*
O=C(Nc1ccccc1N1CCCC1)c1ccc(Cl)c(S(=O)(=O)N2CCOCC2)c1,-9.3,0.0,-3.5,-1.6,-9.1
COc1ccc(NC(=S)Nc2ccc3cn[nH]c3c2)cc1,17.6,14.3,2.6,0.1,99.7*
Cc1ccc(-c2cc([C@H]3[C@@H]4C=CCC[C@@]4(C)C(=O)N3Cc3ccccc3)ccc2F)cc1,111.1*,-12.9,2.5,1.6,.
O=C(Nc1ccc(Cl)cc1)[C@@H]1[C@@H]2C(=O)N(c3ccc4ccccc4c3)C(=O)[C@@H]2[C@H]2C=CC=NN21,-0.6,-1.6,15.2*,2.1,.
CC(C)Oc1cc(C(=O)NC2CCCCC2)c2ccccc2n1,3.3,0.2,3.7,4.0,-3.2
Cc1cc(C)c(-c2cc(NC(=O)COC(=O)c3ccc(C#N)cc3)n(-c3ccccc3)n2)cc1C,-8.1,76.6*,10.3,7.2,2.3
CC(C)CCNC(=O)COC(=O)/C=C/c1ccc2ccccc2n1,3.6,44.3,-3.6,2.4,96.7*
Fc1ccc2[nH]c3c(Cl)ncnc3c2c1,-10.7,9.0,0.2,1.0,95.4*
